Screens (PubChem BioAssay)
Shown is part of a subset that was picked to be rich in hits.
Mito fusion yeast: blocks mitochondrial division or promotes mitochondrial fusion; S. cerevisiae fusion-defective mutant growth rescue, CellTiterGlo 48 h; Potency, µM (titrated, usually from 46.1 µM), inactives show at the highest dose growth rescue (activation), usual class: activators; 0.23% of 320,000 active; AID 485298; also: potency is read from the fitted curve at half-maximal effect; % of control where 0% means no effect; nearly all actives have a fitted effect of over 45% in size
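Temperature-sensitive fusion-defective S. cerevisiae (e.g. fzo1-1, mgm1-5) were grown with compound in YPEG medium (3% ethanol, 3% glycerol) for 48 hours at 37C. Growth rescue was measured as viability by CellTiterGlo luminescence after 10 minutes at ambient.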
RGS4 inh: blocks human RGS4-accelerated GTP hydrolysis | Transcreener GDP fluorescence polarization, RGS4-accelerated GTP hydrolysis | Potency, µM (highest dose often 114 µM), without a hit: top-dose activity change, negative = inhibition, actives largely listed as inhibitors | 0.039% of 390,000 active | AID 504845; also: potency is read from the fitted curve at half-maximal effect; % is scaled to controls: 0 for no effect and ±100 for the full control effect; nearly all actives have a fitted effect of over 75% in size
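MLSMR compounds (23 nl, pin-transferred) preincubated 10 min at room temperature with a 500nM (2x) first reagent, then RGS4 at 900nM (2x) plus Transcreener GDP mix added; fluorescence polarization (620/688 nm) read before and after 90 min at 30 °C.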
LDHA block: blocks human lactate dehydrogenase A; activity change, % (values are at about 110 or 230 µM); purified LDHA, NADH/diaphorase-resazurin fluorescence; stronger effect = lower value; 0.15% of 480,000 active; in the data active = activity change below about -30%; inconclusive = mostly about -25% to -30%;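 also: plate controls were DMSO wells for no effect and wells without enzyme for full effect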
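LDH5 2 nM; NADH 0.06 mM, pyruvate 0.2 mM; 200 mM Tris pH 7.4, EDTA, Tween-20; 5 min RT. Detection: diaphorase 0.133 mg/mL + resazurin 37 µM, fluorescence ex540/em590 at 0 and 20 min; normalized to enzyme-free and DMSO wells.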
mIDH1 inhibitor: inhibitors of human mutant IDH1 R132H. O75874. IDH1-R132H enzyme, NADPH consumption, diaphorase/resazurin fluorescence. Potency, µM (titrated, usually from 76.6 µM), for the others: at the top dose activity change, negative = inhibition, most hits filed as inhibitors. 0.093% of 390,000 active. AID 602179; also: potency is read from the fitted curve at half-maximal effect; % is scaled to controls: 0 for no effect and ±100 for the full control effect; nearly all actives have a fitted effect of over 65% in size
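IDH1-R132H (0.5 ug/mL) preincubated 30 min with compound, then NADPH (0.016 mM) and alpha-KG (2 mM) added; 80 min at RT, pH 7.5. Remaining NADPH coupled via diaphorase/resazurin to fluorescence (540/590 nm); concentration-response curves normalized to no-enzyme control.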
ClpP mod: qHTS Assay for Activators of ClpP | ATP-dependent Clp protease proteolytic subunit (Bacillus subtilis (strain 168)), P80244 | purified B. subtilis ClpP, FRET peptide cleavage, 20 min | Potency, µM (highest dose often 57.5 µM), for inactives: at the highest dose activity change, negative = active | 1.9% of 340,000 active | AID 651965, 2013; active = well fitted falling curve with a large enough effect; inconclusive = small, poorly fitted or top-dose-only effect; inactive = no such curve, though single readings can be large or run the other way; also: potency is read from the fitted curve at half-maximal effect; the source files actives as falling curves though it sought activators and does not explain the sign; nearly all actives have a fitted effect of over 65% in size
Target sequence (P80244 whole entry, looked up): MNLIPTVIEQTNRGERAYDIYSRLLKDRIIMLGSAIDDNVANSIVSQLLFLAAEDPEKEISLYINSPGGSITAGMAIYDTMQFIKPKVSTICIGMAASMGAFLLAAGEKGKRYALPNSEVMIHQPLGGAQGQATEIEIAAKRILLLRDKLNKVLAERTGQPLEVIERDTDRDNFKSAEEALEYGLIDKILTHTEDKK
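Purified B. subtilis ClpP, 10 microg/mL final in Tris/HCl pH8 with KCl, BSA, glycerol and Tween-20, cleaved an Abz/nitrotyrosine-quenched decapeptide. Fluorescence (ex 320, em 430) was read at 0 and 20 min at room temperature. Delta was normalized to 5.8 microM ADEP and DMSO/no-enzyme controls.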
S-ASM inh: human S-ASM enzyme inhibition; Potency, µM (series often up to 57.5 µM), for inactives: at the top dose activity change, negative = inhibition, usual class: inhibitors; 0.006% of 340,000 active; placental ASM, HMU-PC fluorogenic substrate, 60 min; also: potency is read from the fitted curve at half-maximal effect
Target sequence (P17405 47-631 limits assumed): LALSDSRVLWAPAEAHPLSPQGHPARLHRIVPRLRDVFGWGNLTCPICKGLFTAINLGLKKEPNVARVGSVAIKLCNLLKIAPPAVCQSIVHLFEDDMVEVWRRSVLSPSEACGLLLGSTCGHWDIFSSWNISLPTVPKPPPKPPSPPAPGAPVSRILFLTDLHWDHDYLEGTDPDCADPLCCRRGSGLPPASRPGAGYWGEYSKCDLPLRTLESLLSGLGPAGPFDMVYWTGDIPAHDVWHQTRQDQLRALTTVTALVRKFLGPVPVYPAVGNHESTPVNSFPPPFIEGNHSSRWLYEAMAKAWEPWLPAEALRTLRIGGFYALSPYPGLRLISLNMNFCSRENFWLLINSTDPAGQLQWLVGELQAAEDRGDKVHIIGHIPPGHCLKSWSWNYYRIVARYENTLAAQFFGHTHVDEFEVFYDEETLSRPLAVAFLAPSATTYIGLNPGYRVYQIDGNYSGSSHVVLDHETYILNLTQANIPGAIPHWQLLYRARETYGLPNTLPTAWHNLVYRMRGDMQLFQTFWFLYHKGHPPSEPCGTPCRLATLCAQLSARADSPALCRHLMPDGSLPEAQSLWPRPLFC
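Human placenta-derived ASM enzyme was preincubated with compound for 10 minutes at room temperature, then given fluorogenic substrate HMU-PC0 (9 uM final) for 60 minutes at 37 °C; a pH 10 stop preceded fluorescence reading at Ex 386/Em 447 nm.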
The depositor's hits bear a star; i = inactive; ? = inconclusive; nt = no result shown; [ ] = dose if it differs, or a comment. Unless noted, calls follow the shape of the dose curve; as a rule, active = well fitted curve in the direction sought with a large enough effect; inconclusive = small, poorly fitted or top-dose-only effect, or another doubt; inactive = no such curve, though single readings can be large; an effect the other way counts as inactive or inconclusive.

SMILES | Mito fusion yeast | RGS4 inh | LDHA block | mIDH1 inhibitor | ClpP mod | S-ASM inh
COC(=O)COc1ccc2c3c(c(=O)oc2c1)CCC3 | nt | nt | 7 | nt | nt | nt
COc1ccc(-c2cc(C(=O)N3CCCCCC3)c3ccccc3n2)cc1 | 30% | -46% | 2 | 5% | 6.3µM* | 32%
COc1cccc(-c2ccc(-c3noc(-c4ccccc4F)n3)c(OC)n2)c1 | 5% | -11% | -3 | 0% | 14µM* | 0%
COc1cc(CN2CCN(Cc3ccc(SC)cc3)CC2)cc(OC)c1O | 23% | 7% | 1 | 11% | nt | 2%
CN(C(=O)CSc1nc(N2CCCC2)c2c(c1C#N)CCCC2)c1ccccc1 | nt | nt | -23 | nt | nt | nt
O=C(NC1CCCCC1)N(CCN1CCOCC1)Cc1cc2cc3c(cc2[nH]c1=O)OCCO3 | 3% | -2% | 3 | -3% | 35µM* | 36%
O=c1nc2n(CCO)c3ccccc3cc-2c(=O)[nH]1 | nt | -7% | -2 | 1% | 32µM* | i
CC1(C)O[C@@H]2C[C@H]3[C@@H]4CCC5=CC(=O)C=C[C@]5(C)[C@@]4(F)[C@@H](O)C[C@]3(C)[C@]2(C(=O)CO)O1 | 13µM* | 2% | -4 | -13% | 1% | -4%
COCc1cnc2c(c1SCc1ccc(C)cc1)c(=O)n(C)c(=O)n2C | nt | nt | -1 | nt | nt | nt
Cc1ccc2cc(CN(c3ccccc3)S(=O)(=O)c3ccccc3)c(=O)[nH]c2c1 | 6% | 7% | -5 | -1% | nt | -14%
CCCC(=O)Nc1cc(C)c2c(=O)oc3ccccc3c2n1 | 10% | -9% | -1 | 1% | -4% | -1%
CC(=O)c1cccc(OC(=O)c2ccccc2)c1 | nt | 2% | 0 | 2% | 14µM* | -2%
c1csc(CNC2C3CC4CC(C3)CC2C4)c1 (stereo not drawn) | nt | nt | 0 | nt | nt | nt
O=C(N/N=C/c1ccco1)c1cccc(N2CCCC2=O)c1 | -5% | -15% | -6 | 10% | 28µM* | 5%
CCc1ccc(Nc2ccc(C(=O)O)cc2[N+](=O)[O-])cc1 | 20µM* | -9% | -1 | -1% | 0% | -4%
COc1ccc(C(=O)Nc2nc(-c3ccc(Br)s3)ns2)cc1 | nt | nt | -30* | nt | nt | nt
CN(C)c1ccc(C(=O)OCc2nc(N)c3ccccc3n2)cc1 | nt | nt | 0 | nt | nt | nt
Cc1ccc(/C=C/C(=O)OCc2ccc(C#N)cc2)cc1 | nt | nt | 6 | nt | nt | nt
O=C(CSc1nc2ccccc2o1)N1N=C(c2cccs2)CC1c1ccc(F)cc1 (stereo not drawn) | -5% | -37% | -2 | -7% | 32µM* | -7%
CC(C(=O)Nc1ccc2c(c1)OCO2)N1CCN(C)CC1 (stereo not drawn) | 4% | -35% | ? | -2% | nt | 3%
O=C(NCCc1ccccn1)c1ccc2ccccc2c1 | nt | nt | -7 | nt | nt | nt
Cc1cccc(N2N=C(C(=O)Nc3ccc(S(=O)(=O)N4CCCCCC4)cc3)CCC2=O)c1 | nt | nt | 0 | nt | nt | nt
Cc1ccc(C2=NN(CCC(=O)NCc3ccc4c(c3)OCO4)C(=O)CC2)cc1 | -3% | 10% | -4 | 1% | 7.9µM* | 7%
c1ccc(C(c2nnnn2C2CCCCC2)N2CCc3ccccc3C2)nc1 (stereo not drawn) | 6% | 7% | 12 | 3% | 2.5µM* | 25%
COC(=O)c1ccc(OC(=O)c2cc(-c3cccs3)nc3ccccc23)cc1 | nt | nt | 5 | nt | nt | nt
SMILES | Mito fusion yeast | RGS4 inh | LDHA block | mIDH1 inhibitor | ClpP mod | S-ASM inh
CCCc1nc(N2CCOCC2)c(C#N)c2c1CCCC2 | 16% | ? | 5 | 8% | 32µM* | 14%
Cc1cc(C)c(C)c(S(=O)(=O)N2CCC(C(=O)NNC(=O)c3ccccc3O)CC2)c1C | 2% | -15% | 4 | 1% | 28µM* | -15%
S=C(NN=Cc1ccccn1)N(Cc1ccccn1)Cc1ccccn1 | nt | -26% | 5 | 6% | 22µM* | 1%
O=C(Oc1csc(=S)n1C(=O)c1ccccc1)c1ccccc1 | 6% | -38% | -13 | -5% | 8.9µM* | 0%
COc1ccc(C(CNC(=O)c2ccc3c(c2)OCCO3)N2CCOCC2)cc1 (stereo not drawn) | nt | nt | 10 | nt | nt | nt
CCOc1ccc(S(=O)(=O)Nc2ccccc2)cc1-c1nc2c(C(C)(C)C)nn(C)c2c(=O)[nH]1 | nt | nt | -12 | nt | nt | nt
CC(=O)c1ccc(NC(=O)CCc2c(C)nc3c(c(C)nn3-c3ccc(C)cc3)c2C)cc1 | nt | 24% | -9 | nt | 14µM* | nt
O=C(Cn1c(-c2cccs2)cc2ccccc21)NCCCN1CCN(c2ccccc2F)CC1 | nt | -3% | 1 | 2% | ? | nt
Cc1ccc(NC(=O)c2cc(Cl)ccc2Cl)nc1 | nt | nt | 0 | nt | nt | nt
CC1C(=O)N2CCCc3cc(S(=O)(=O)Nc4ccccc4F)cc1c32 (stereo not drawn) | 6% | -13% | -3 | 8% | -1% | 4%
N#Cc1cnc2c(-c3ccccc3)c(-c3ccccc3)nn2c1N | 0% | ? | -6 | 2% | 32µM* | -2%
N#Cc1nc(-c2ccco2)oc1N1CCc2ccccc2C1 | 8% | -19% | 2 | 2% | 14µM* | 2%
CCN(CC)c1ccc(NC(=O)c2nccnc2N)cc1 | nt | nt | 2 | nt | nt | nt
Cc1ccn2cc(-c3cnoc3C)nc2c1 | -1% | -21%[11.4 µM] | 1 | 8% | 14µM* | 1%
Cc1ccc(-c2cc(C(=O)N3CC(C)CC(C)C3)c3ccccc3n2)o1 (stereo not drawn) | 5% | ? | 0 | 4% | nt | i
Cc1ccc(-c2noc(-c3ccco3)n2)s1 | nt | nt | 1 | nt | nt | nt
Cc1ccc(-c2cc(N)n(-c3ccc(C)cc3)n2)cc1 | -2% | -13% | 3 | 4% | -1% | -1%
COc1ccccc1NC(=O)CN1C(=O)NC2(CCCc3ccccc32)C1=O (stereo not drawn) | 4% | 30% | -4 | 15% | 0% | 0%
CCOc1ccccc1Oc1coc2cc(O)ccc2c1=O | 3% | -16% | -2 | 1% | 32µM* | 93%
COc1ccc(CCNC(=O)COC(=O)CCC(=O)c2ccc(F)cc2)cc1OC | -4% | -10% | 3 | 3% | 32µM* | 0%
CCC1CCCCN1c1cc(C)nc2cc(-c3cccc(C)c3)nn12 (stereo not drawn) | ? | 5% | 5 | 2% | 28µM* | -9%
